Test results published in the supplement of paper PMC6555819.

Each sequence was assayed on VDR:RXRa (NR concentration 270 nM, RXRa partner concentration 90 nM) (assay: PBM binding z-score (relative to random genomic background probes); higher = stronger binding; sequences stand for … in GC…GCGATTGACAGCGTAGAATGAAGG).
Description: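 Protein-binding microarray (Agilent 4x180K custom design, double-stranded 60-nt probes: 5' GC cap, 34-nt variable region, 24-nt constant primer region; full probe sequence given). Purified or IVT nuclear receptor:RXRα heterodimers (3:1 NR:RXRα, mostly 270:90 nM) or homodimers were incubated for 1 h in PBS with 2% milk and no ligand, then detected with Alexa488 antibodies. Fluorescence from o1-orientation probes (~5 replicates averaged) was converted to z-scores against 500 random hg19 background probes. Variable regions are seed direct-repeat (DR0–DR5) sites, all their single-nucleotide variants and half-site ablations.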
For GCGACTGGGGCAAAGCAGGTTACCTTAAGGTTGG, the PBM binding z-score was 0.0193.
CAAACTAGGACACGAAAGGTCAAAGTCGAATGAC was tested, and the PBM binding z-score was 4.78.
For GATACAGGGTCTGCTAGAGGCCAGAGTATGGAAA, the PBM binding z-score was -0.492.
GGAACGAGGGCTAAGTTGATAGCATCTGTCGACG gave a PBM binding z-score of -0.701.
Work on GCGAATGGGGCATCAGCAGGTTACCATAACTTAA yielded a PBM binding z-score of -0.212.
Work on AGAATGAGGTTATTAAGATCACGGAATTGCGGTC yielded a PBM binding z-score of 3.68.
For GGAACGAGGGCATTCGACTTGATAGCATGGCGAT, the PBM binding z-score was 1.35.
CGTCCAAGGTCATAGGAGGTCAGTGACGACAGAT was tested, and the PBM binding z-score was 6.55.
CCTAGTTGCTCAAGGTCACACACGCTATAGGTAC gave a PBM binding z-score of 4.26.
In the case of GCGACTGGGGCATCAGCAGGTGACCATAACTTAA, the PBM binding z-score is reported as -0.635.
In the case of AATACAGGGTCACTAGGCCATAGTAGGTACGAAT, the PBM binding z-score is reported as 4.25.
Sequence ATCGAAAGGTCGAAGGTGAATATACCCACCCGAA has a PBM binding z-score of 3.08.
For GGAACGAGGGCAAGTTCATAGCAGAGTTTGATGG, the PBM binding z-score was 3.9.
For TCTAGTTGGTCAAAGCTCACACACTCGAAATGCG, the PBM binding z-score was 0.632.
ACTTACGGGTCAACGAGGTTGTAGCACGCGTATA gave a PBM binding z-score of 7.54.
With TAGCCTAGGTCATTGGGCCAGTACAGTACGCATC the PBM binding z-score was 2.19.
In the case of ATCGAAAGGTCGTGTGGTGAGTATACAGAAAGGC, the PBM binding z-score is reported as 3.66.
In the case of TCTATTAGTTGATTAAGGCAACCGAAACAGCGGA, the PBM binding z-score is reported as 0.578.
Work on GCTGCTAGGTCAACTGATGGTCAGCTACAGCTCG yielded a PBM binding z-score of 1.51.
For TTACCAAGGTGAAAGGTCGTTGATGCACGCCTTG, the PBM binding z-score was 3.14.
Work on CCTACTGGGCCATTCAGATGTCATTGATCATATG yielded a PBM binding z-score of -0.54.
In the case of GATACAGGGTCACCTAGAGGCCAGAGTATGGAAA, the PBM binding z-score is reported as 4.76.
CCCGAAAGGTCGTGCTCAGGTGAGTATACCAAAC gave a PBM binding z-score of 3.47.
In the case of CGAACTAGGTCATTGATAGGACAGTGAATAGTAA, the PBM binding z-score is reported as 2.27.
ATCTGTAGGTAAGACTCAGTTCAGTGAAGAACGC was tested, and the PBM binding z-score was 0.82.
Work on ATACCAAGGTGATCGTGACGTCGTTGATACTAAC yielded a PBM binding z-score of 0.156.
With CAGCCTAGGTAAGGGCCAGTATAGGAGGAACGTT the PBM binding z-score was -0.84.
In the case of AACACAGGGTCACTAGGCCAGAGTAGGTACGAAT, the PBM binding z-score is reported as 3.96.
GCTATTAGTTGAAAGGGCATCCGAATGATTCTCG showed a PBM binding z-score of 0.499.
CCGAGTGGGGCATAAGGTTACCATAAGCCAGCCC was tested, and the PBM binding z-score was 0.143.
AGTCAAAGTTCACTAGGTAACGTACGATTCAGCT was tested, and the PBM binding z-score was 4.24.
Sequence GCGACTGGGGCAAAGCAGGTTACTATAAGGTTGG has a PBM binding z-score of 0.0986.
CGAACTAGGTCATTGACAGGACAGTGTATAGTAA showed a PBM binding z-score of 2.05.
CCGACTGGGGCAAGTTTACCATAACGCACAGCCA showed a PBM binding z-score of 0.191.
In the case of ACTTACGGGCCAACGAGGTTATAGCACGCGTATA, the PBM binding z-score is reported as 3.84.
For CCTACTGGGCCAAAATGGTCATTGATGCCGATAA, the PBM binding z-score was -0.0666.
For TCTAGTTGGTCATAGGTCACACACTCGAAATGCG, the PBM binding z-score was 3.19.
CAAACTAGGTCAAGAGGTCAAAGCCCGCTTCCCG was tested, and the PBM binding z-score was 5.9.
In the case of AGACCGAGGGCAATGAGTTGATAGCACGGGTGGC, the PBM binding z-score is reported as 4.82.
In the case of CGTCGAAGGTCAAAGGTCAGTGAAGAGATGACGG, the PBM binding z-score is reported as 6.4.
